According to PubChem BioAssay (NCI):
The panel holds about 83,000 compounds, 20% with a hit somewhere; the sample as a whole holds those more often.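 96-well plates, one dose, 48 hours. Percent growth reported; active if below 10.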 The source made the active and inactive calls.

Tests used:
Experiment in all cases: NCI-60 one-dose screen, 48 h (100 = growth as untreated, 0 = no growth, -100 = all killed)
Conditions in all cases: 10 µM unless noted
DU-145 prostate = system: DU-145 prostate
K-562 leukemia = system: K-562 leukemia
MALME-3M melanoma = system: MALME-3M melanoma
MDA-MB-231 breast = system: MDA-MB-231 breast
RXF 393 renal = system: RXF 393 renal
SF-268 CNS = system: SF-268 CNS
SF-295 CNS = system: SF-295 CNS
SF-539 CNS = system: SF-539 CNS
UACC-257 melanoma = system: UACC-257 melanoma
M14 melanoma = system: M14 melanoma
HCT-15 colon = system: HCT-15 colon
HT29 colon = system: HT29 colon
SNB-75 CNS = system: SNB-75 CNS
SNB-19 CNS = system: SNB-19 CNS
U251 CNS = system: U251 CNS
PC-3 prostate = system: PC-3 prostate
SK-MEL-5 melanoma = system: SK-MEL-5 melanoma
LOX IMVI melanoma = system: LOX IMVI melanoma
SK-MEL-28 melanoma = system: SK-MEL-28 melanoma
UACC-62 melanoma = system: UACC-62 melanoma

Measured: growth

Cc1ccccc1-n1nnc(C(=O)Nc2ccc(-c3ccccc3)cn2)c1C
inactive: DU-145 prostate 54.3% [50 µM] | K-562 leukemia 26.5% [50 µM] | MALME-3M melanoma 39.6% [50 µM] | MDA-MB-231 breast 63.1% [50 µM] | RXF 393 renal 74.7% [50 µM] | SF-268 CNS 68.7% [50 µM] | SF-295 CNS 38.9% [50 µM] | SF-539 CNS 72.3% [50 µM] | UACC-257 melanoma 25.5% [50 µM] | M14 melanoma 41.8% [50 µM] | HCT-15 colon 39.8% [50 µM] | HT29 colon 28.1% [50 µM] | SNB-75 CNS 83.6% [50 µM] | SNB-19 CNS 62.6% [50 µM] | U251 CNS 64.9% [50 µM] | PC-3 prostate 40.5% [50 µM] | LOX IMVI melanoma 48.1% [50 µM] | SK-MEL-28 melanoma 56.8% [50 µM]
active: SK-MEL-5 melanoma -41.8% [50 µM]

Cc1c(C(=O)Nc2nc(-c3ccccc3)cs2)nnn1-c1cccc2ccccc12
inactive: DU-145 prostate 64.7% [50 µM] | K-562 leukemia 30.5% [50 µM] | MALME-3M melanoma 55.4% [50 µM] | MDA-MB-231 breast 68.7% [50 µM] | RXF 393 renal 89.1% [50 µM] | SF-268 CNS 72.5% [50 µM] | SF-295 CNS 37.2% [50 µM] | SF-539 CNS 69.2% [50 µM] | UACC-257 melanoma 44.9% [50 µM] | M14 melanoma 64.7% [50 µM] | HCT-15 colon 57.9% [50 µM] | HT29 colon 64.3% [50 µM] | SNB-75 CNS 80.6% [50 µM] | SNB-19 CNS 72.3% [50 µM] | U251 CNS 72.7% [50 µM] | PC-3 prostate 53.8% [50 µM] | UACC-62 melanoma 49.2% [50 µM] | LOX IMVI melanoma 43.4% [50 µM] | SK-MEL-28 melanoma 69.9% [50 µM]
active: SK-MEL-5 melanoma -2.94% [50 µM]

COC(=O)c1c2c(c(C)[n+]([O-])c1C)C(=O)C=C(NCc1ccc(F)c(Cl)c1)C2=O
active: DU-145 prostate -99% | K-562 leukemia -7.41% | MALME-3M melanoma -98.3% | MDA-MB-231 breast -25.6% | RXF 393 renal -41.1% | SF-268 CNS -9.98% | SF-295 CNS -97.5% | SF-539 CNS -89.7% | UACC-257 melanoma -82.8% | M14 melanoma -88.4% | HCT-15 colon -70.4% | HT29 colon 3.68% | SNB-75 CNS -96.9% | SNB-19 CNS -48.5% | U251 CNS -21.7% | PC-3 prostate -1.13% | SK-MEL-5 melanoma -97.7% | UACC-62 melanoma -70.8% | LOX IMVI melanoma -64.5% | SK-MEL-28 melanoma -11.8%

N#CC1=C(N)Oc2cc(N)ccc2C1c1ccc(F)cc1 (configuration not stated)
inactive: DU-145 prostate 93.1% | K-562 leukemia 24.8% | MALME-3M melanoma 71.9% | MDA-MB-231 breast 83.4% | RXF 393 renal 74.9% | SF-268 CNS 81.9% | SF-295 CNS 72.2% | SF-539 CNS 83.6% | UACC-257 melanoma 95.6% | M14 melanoma 51.1% | HCT-15 colon 46.9% | HT29 colon 46.4% | SNB-75 CNS 67.2% | SNB-19 CNS 81.1% | U251 CNS 83.4% | PC-3 prostate 90.8% | UACC-62 melanoma 74.7% | LOX IMVI melanoma 78.1%

O=C1c2[nH]cc(CN[C@@H]3CCCN3)c2C(=O)c2c1c(O)c1ccccc1c2O
active: DU-145 prostate -98.6% | K-562 leukemia -81.5% | MALME-3M melanoma -51.9% | MDA-MB-231 breast -96.7% | RXF 393 renal -98.2% | SF-268 CNS -88.2% | SF-539 CNS -94.1% | UACC-257 melanoma -64.9% | M14 melanoma -72.8% | HCT-15 colon -38.9% | HT29 colon -98.4% | SNB-75 CNS -71.6% | SNB-19 CNS -84.9% | U251 CNS -98.9% | PC-3 prostate -95.1% | SK-MEL-5 melanoma -89.8% | UACC-62 melanoma -100% | LOX IMVI melanoma -93% | SK-MEL-28 melanoma -100%
inactive: SF-295 CNS 70.5%

Cc1ccc(S(=O)(=O)N2CCc3ccc(O)c4c3C2Cc2cc(Cl)ccc2-4)cc1 (configuration not stated)
inactive: DU-145 prostate 85.5% | K-562 leukemia 24.7% | MALME-3M melanoma 57% | MDA-MB-231 breast 82.4% | RXF 393 renal 71% | SF-268 CNS 61.9% | SF-295 CNS 84.7% | SF-539 CNS 58.2% | UACC-257 melanoma 63.4% | M14 melanoma 68.7% | HCT-15 colon 48.4% | HT29 colon 103% | SNB-75 CNS 48.7% | SNB-19 CNS 83.9% | U251 CNS 30.2% | PC-3 prostate 65.7% | SK-MEL-5 melanoma 52.8% | UACC-62 melanoma 57% | LOX IMVI melanoma 68.9% | SK-MEL-28 melanoma 56.6%

NS(=O)(=O)c1ccc(C(=O)N/N=C(\CS(=O)(=O)c2ccccc2)c2cc3cc(Br)ccc3o2)cc1
inactive: DU-145 prostate 101% | K-562 leukemia 106% | MALME-3M melanoma 90.5% | MDA-MB-231 breast 73.7% | RXF 393 renal 74.7% | SF-268 CNS 73.3% | SF-295 CNS 101% | SF-539 CNS 80.6% | UACC-257 melanoma 94.8% | M14 melanoma 111% | HCT-15 colon 99.5% | HT29 colon 97.4% | SNB-75 CNS 56.1% | SNB-19 CNS 69.9% | U251 CNS 96.1% | PC-3 prostate 94.4% | SK-MEL-5 melanoma 85.6% | UACC-62 melanoma 82% | LOX IMVI melanoma 94.7% | SK-MEL-28 melanoma 98.4%

O=c1oc2ccccc2cc1-c1csc(N/N=C/c2cc3ccccc3nc2Cl)n1
inactive: DU-145 prostate 87.6% | K-562 leukemia 108% | MALME-3M melanoma 103% | MDA-MB-231 breast 79.1% | RXF 393 renal 111% | SF-268 CNS 106% | SF-295 CNS 97.8% | SF-539 CNS 96.1% | UACC-257 melanoma 115% | M14 melanoma 115% | HCT-15 colon 101% | HT29 colon 100% | SNB-75 CNS 96.7% | SNB-19 CNS 96.1% | U251 CNS 97.2% | PC-3 prostate 95% | SK-MEL-5 melanoma 98.4% | UACC-62 melanoma 91.8% | LOX IMVI melanoma 101% | SK-MEL-28 melanoma 102%

Cn1cc(C(=O)NCCC(=N)N)cc1NC(=O)CN=C(N)N
inactive: DU-145 prostate 104% | K-562 leukemia 134% | MALME-3M melanoma 106% | MDA-MB-231 breast 94.1% | RXF 393 renal 114% | SF-268 CNS 112% | SF-295 CNS 110% | SF-539 CNS 104% | UACC-257 melanoma 99.9% | M14 melanoma 94.2% | HCT-15 colon 111% | HT29 colon 107% | SNB-75 CNS 88.9% | SNB-19 CNS 101% | U251 CNS 98% | PC-3 prostate 92.5% | SK-MEL-5 melanoma 101% | LOX IMVI melanoma 97.5% | SK-MEL-28 melanoma 92.6%

c1ccc2cc(Cn3c(-c4ccc5ccccc5c4)[n+](Cc4ccc5ccccc5c4)c4ccccc43)ccc2c1
active: DU-145 prostate -19.2% | K-562 leukemia -45.1% | MALME-3M melanoma -58% | MDA-MB-231 breast -72.9% | RXF 393 renal -65% | SF-268 CNS -83.5% | SF-295 CNS -79.1% | SF-539 CNS -75.2% | UACC-257 melanoma -38.5% | M14 melanoma -72.8% | HCT-15 colon -74.6% | HT29 colon -71.7% | SNB-75 CNS -69.5% | SNB-19 CNS -76.4% | U251 CNS -78.6% | PC-3 prostate -57.8% | SK-MEL-5 melanoma -97.2% | UACC-62 melanoma -87.8% | LOX IMVI melanoma -98.8% | SK-MEL-28 melanoma -55.3%

CCCCc1ccc(NC(=O)C(F)(F)F)cc1
inactive: DU-145 prostate 100% | K-562 leukemia 85.8% | MALME-3M melanoma 140% | MDA-MB-231 breast 99.8% | RXF 393 renal 93.4% | SF-268 CNS 83.9% | SF-295 CNS 105% | SF-539 CNS 100% | UACC-257 melanoma 110% | M14 melanoma 105% | HCT-15 colon 105% | HT29 colon 99.8% | SNB-75 CNS 102% | SNB-19 CNS 106% | U251 CNS 97.4% | PC-3 prostate 101% | SK-MEL-5 melanoma 106% | LOX IMVI melanoma 95.5% | SK-MEL-28 melanoma 112%

CCC(C)Oc1cc(/C=N/NC(=O)c2cnn3c2NC(c2ccccc2)C3)ccc1OC (configuration not stated)
active: SF-539 CNS 9.65% | SNB-75 CNS -12.2%
inactive: DU-145 prostate 45.6% | K-562 leukemia 15.8% | MALME-3M melanoma 58.4% | MDA-MB-231 breast 39.4% | RXF 393 renal 21% | SF-268 CNS 44.7% | SF-295 CNS 18.7% | UACC-257 melanoma 55.5% | M14 melanoma 34% | HCT-15 colon 23.9% | HT29 colon 15% | SNB-19 CNS 38.6% | U251 CNS 34.8% | PC-3 prostate 25.3% | UACC-62 melanoma 36% | LOX IMVI melanoma 26.1% | SK-MEL-28 melanoma 59.1%

O=C1/C(=C/c2ccc([N+](=O)[O-])cc2)Oc2ccc(O)cc21
inactive: DU-145 prostate 103% | K-562 leukemia 41.7% | MALME-3M melanoma 91.8% | MDA-MB-231 breast 89% | RXF 393 renal 92.6% | SF-268 CNS 89.9% | SF-295 CNS 68.2% | SF-539 CNS 86.4% | UACC-257 melanoma 67.3% | M14 melanoma 97.8% | HCT-15 colon 84.3% | HT29 colon 46.8% | SNB-75 CNS 95.7% | SNB-19 CNS 90.7% | U251 CNS 63.6% | SK-MEL-5 melanoma 86.8% | UACC-62 melanoma 41.4% | LOX IMVI melanoma 60%
